One may read the inhibition as the change of the read-out against control, counted positive when it falls.

For 63 molecules, inhibition results are on record in PubChem BioAssay AID1117319 (Southern Research Institute, 2015).

Several values for one entry are separate records, joined by “and”; a condition that tells them apart may be missing. Equal entries are not always repeated. About 1,500 (0.58%) of roughly 260,000 compounds were called active. Not shown: some 5% with an inconclusive outcome. Only a sample is shown. Potency and affinity values are given separately. Values without a mark were called inactive.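 How the source made its calls: active means inhibition above a set limit at one or more doses, reproduced on every date tested; inconclusive means results disagree between test dates, or hit never tested in dose response; inactive means the rest.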

This test deals with Virion infectivity factor (Human immunodeficiency virus type 1 group M subtype B (isolate BH10)) + Virion infectivity factor (Human immunodeficiency virus type 1 group M subtype B (isolate BRU/LAI)) + Virion infectivity factor (Human immunodeficiency virus type 1 group M subtype B (isolate PCV12)) + Virion infectivity factor (Human immunodeficiency virus type 1 group M subtype B (isolate HXB2)) + DNA dC->dU-editing enzyme APOBEC-3G (Homo sapiens) (UniProt P69720+P69721+P69722+P69723+Q9HC16). In words: HIV-1 Vif–A3G interaction blockers – biochemical, TR-FRET, GST-Vif 1-94, biotin-A3G peptide, dose response retest, primary screen (AID 1117319).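 Further: Vif residues 1-94 fused to GST binding biotinylated APOBEC3G peptide 110-148; 0% = full assay without inhibitor and 100% = GST in place of GST-Vif.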 The conditions noted are these: TR-FRET GST-Vif / biotin-A3G peptide binding; active compounds read high. A general note: In TR-FRET formats the signal depends on donor and acceptor labels being close together.
On to `O=C(CNC(=O)c1ccccc1F)OCCOc1cccc(Cl)c1`, for which the inhibition was 3.91%.
For `Cc1ccc(CCNC(=O)C2CC(c3ccccc3C(F)(F)F)=NO2)cc1` (stereo not drawn) the value was -3.19%; for `Cc1cccc(N2C(=O)c3ccc(Br)cc3C2=O)n1`, 1.11%.
For `COc1ccc(-c2c(N)cnc(C(=O)O)c2C)c(OCc2ccccc2)c1OC` the value was 2.47%.
For `NC1=C(Br)C(=O)c2ncccc2C1=O` the value was 0.39%.
As for `COc1ccc(-c2c(C#N)cnc(C)c2C)c(O)c1OC`, the inhibition is -2.84%.
With `COc1ccc(C2=C(N)c3ccccc3C2=O)cc1`, the inhibition was 29%.
For `COc1ccc(N)c2c1C(=O)c1ccccc1C2=O` the value was -29.2%.
For `COc1ccc(CC(=O)Nc2ccc(C(N)=O)cc2)cc1` the value was 15.2%; for `CCOc1ccc(N2C(=O)CC(N(Cc3ccco3)C(=O)CC)C2=O)cc1` (stereo not drawn), 0.31%.
For `Cc1c(N/C(=N/S(=O)(=O)c2ccc(F)cc2)c2ccccc2)c(=O)n(-c2ccccc2)n1C` the value was 0.73%; for `Cc1sc2nc(CSC(C)C(=O)NC3(C#N)CCCCC3)[nH]c(=O)c2c1C` (stereo not drawn), 9.91%; for `C[C@]12C=CC(=O)C=C1CCC1C2CC[C@@]2(C)C1CCC21OCCO1` (stereo partly drawn), -4.95%.
Turning to `C=C(C)COc1ccc2c(CC)cc(=O)oc2c1C`, the inhibition is -15.7%.
Turning to `O=C(CCN1C(=O)/C(=C/c2ccco2)SC1=S)Nc1ccc(O)cc1C(=O)O`, the inhibition is 20.3%.
As for `COc1ccc(/C=C2/SC(=S)N(CCCC(=O)Nc3cccc(O)c3)C2=O)cc1`, the inhibition was 4.43%.
Regarding `O=C(CCCN1C(=O)/C(=C\c2ccccc2)SC1=S)Nc1ccc(O)cc1`, the inhibition was 7.93%.
As to `O=C(CCCN1C(=O)/C(=C\c2cccs2)SC1=S)Nc1ccccc1O`, the inhibition is 3.84%.
Regarding `CCN1C=C(Cc2ccccc2C)C2=C(C1)C(c1ccccc1C)C(C#N)=C(N)O2` (stereo not drawn), the inhibition is 3.15%.
For `O=C(CCC(=O)Nc1ccccc1Cl)NNC(=O)Nc1cccc([N+](=O)[O-])c1` the value was -2.42%; for `c1ccc(N2CCN(c3cnccn3)CC2)nc1`, -2.48%.
For `c1ccc(N2CCN(c3ncccn3)CC2)cc1` the value was 2.21%; for `Cc1ccc(Sc2ncccc2C(=O)O)cc1`, 1.95%.
For `O=C(NCC(c1ccco1)N1CCCC1)c1cn(-c2ccccc2)nc1-c1ccc(F)cc1` (stereo not drawn) the value was -3.8%.
`C[C@H](NS(=O)(=O)c1ccccc1)C(=O)N1CCN(C(c2ccccc2)c2ccccc2)CC1`: the inhibition was 0.88%.
For `COc1ccc(OC)c(NS(=O)(=O)c2ccc(Br)s2)c1` the value was 2.77%; for `Oc1cccc2ccc(N3CCOCC3)nc12`, -8.55%.
For `CC(C)(C)C(=O)Oc1cc(N)n(S(=O)(=O)c2ccccc2)n1` the value was -2.72% and -3.77%.
As for `COc1ccc(CN(C(=O)c2cccs2)c2ccccc2C(=O)O)cc1`, the inhibition was -12.9%.
For `O=C1OCCC1Sc1ncnc2sc3c(c12)CCC3` (stereo not drawn), the inhibition is 21.7%.
For `CN(Cc1ccccc1)C(=O)COC(=O)C1CCN(S(=O)(=O)c2ccc3c(c2)OCCO3)CC1` the value was -5.03%.
For `Cc1ccc(C)c(/C(O)=C2\C(=O)C(=O)N(CCCN3CCOCC3)C2c2cccnc2)c1` (stereo not drawn) the value was -1.34%.
As for `COC(=O)c1[nH]c(C)c(/C(O)=C2\C(=O)C(=O)N(CCN3CCOCC3)C2c2ccco2)c1C` (stereo not drawn), the inhibition is 10.8%.
On to `CC(CCc1ccccc1)NC(=O)c1nnc(Cc2ccc(Cl)cc2)o1` (stereo not drawn), for which the inhibition is -1.14%.
As for `CNCc1ccccc1Sc1ccc(OC)cc1`, the inhibition is 4.31%.
Turning to `CNCc1ccccc1Sc1cccc2ccccc12`, the inhibition was -4.29%.
For `Cc1ccc(O)c(Sc2cc(C)ccc2O)c1` the value was 3.64%; for `CNCc1ccccc1Sc1cccc(O)c1`, -4.96%; for `O=C(COc1cc(F)ccc1[N+](=O)[O-])Nc1ccc2c(c1)OCO2`, -6.99%.
For `CNCCCOc1cccc(Oc2ccccc2)c1` the value was 9.66%; for `COc1cccc2cc(C(=O)c3ccccc3)oc12`, -4.51%.
As to `O=C(NCc1ccc2c(c1)OCO2)c1ccccn1`, the inhibition was 10.1%.
For `O=C(Nc1ccc2c(c1)OCO2)c1cc2ncc(Br)cn2n1` the value was 6.91%; for `O=C(NN1CCOCC1)c1cc(-c2ccc(Cl)c(Cl)c2)nc2ccccc12`, -15.2%; for `CC1CC(OCC(O)CN2CCOCC2)CC(C)(C)C1` (stereo not drawn), -2.99%.
As for `N#CCC(=O)Nc1ccc(C(=O)OC(C(=O)Nc2cc(C(F)(F)F)ccc2Cl)c2ccccc2)cc1` (stereo not drawn), the inhibition is 6.13%.
As for `CCOC(=O)C(=NC1CCS(=O)(=O)C1)NNc1cc(Cl)ccc1Cl` (stereo not drawn), the inhibition was 11.7%.
As to `CCOC(=O)CCCn1ncn2c(cc3occc32)c1=O`, the inhibition is 7.22%.
For `COC(=O)Cn1ncn2cccc2c1=O` the value was 31%; for `CC1CCCCC1NC(=O)CCNS(=O)(=O)c1ccc2c(c1)CCC(=O)N2` (stereo not drawn), 6.16%; for `COC(=O)c1ccc(C)c(NC(=O)c2nn(C)c(=O)c3ccccc23)c1`, 0.46%.
For `CCCn1nc(C(=O)Nc2cccc(C(=O)OC)c2)c2ccccc2c1=O` the value was 0.28%.
With `CCN(C(=O)C1CCCCC1)c1nnc(-c2cccnc2)s1`, the inhibition is -11.9%.
For the molecule `O=C(C1CCCN1S(=O)(=O)c1cccc2cccnc12)N1CCc2ccccc2C1` (stereo not drawn), the inhibition is 8.45%.
Turning to `O=C(C1CCN(S(=O)(=O)c2cccc3cccnc23)CC1)N1CCN(c2ccccc2)CC1`, the inhibition was 3.12%.
Regarding `O=C1CCCN1CCCNC(=S)Nc1cccc2ccccc12`, the inhibition is 30.4%.
On to `CC(C)OC(=O)CSc1nnc(-c2ccncc2)n1N`, for which the inhibition was -2.43%.
As to `O=c1cc(CN2CCCc3ccccc32)nc2sccn12`, the inhibition is 22%.
For the molecule `O=c1cc(CN2CCc3ccccc32)nc2sccn12`, the inhibition was 23.2%.
Turning to `Cc1ccc(CCNc2ncnc(Cl)c2N)cc1`, the inhibition was -3.15%.
On to `Cc1nn(C)cc1/C=N\NC(=O)c1ccc(Cn2cc(Cl)cn2)cc1`, for which the inhibition was -3.19%.
Turning to `COc1cccc(C(C#N)N2N=C(C)CC2(C)C)c1O` (stereo not drawn), the inhibition was -2.38%.
Turning to `COc1cc(C(C#N)N2CCCCC2)ccc1O` (stereo not drawn), the inhibition is 7.46%.
